The text below walks through data of PubChem BioAssay (NCATS).

Values joined by “and” are separate entries in the source; they are usually repeats but may differ in a detail not shown here. Equal entries are not always repeated. Results filed as inconclusive are left out. Values without a mark were called inactive. Active and inactive are the calls of the source. Calls come from the whole dose curve; as a rule, active = well fitted curve in the direction sought with a large enough effect; inconclusive = small, poorly fitted or top-dose-only effect, or another doubt; inactive = no such curve, though single readings can be large; an effect the other way counts as inactive or inconclusive.

For test [1], the target named is Aldehyde dehydrogenase, mitochondrial (Homo sapiens) (UniProt P05091). Briefly: qHTS for Inhibitors of the Aldehyde Dehydrogenase Family (ALDH2) Primary screen (AID 2061308). Note: nearly all actives have a fitted effect of over 55% in size.
The target in test [2] is Retinaldehyde dehydrogenase 3 (Homo sapiens) (UniProt P47895). Briefly: qHTS for Inhibitors of the Aldehyde Dehydrogenase Family (ALDH1A3) Confirmatory screens (AID 2061311). Note: nearly all actives have a fitted effect of over 60% in size. Note: potency is the fitted concentration of half-maximal effect. In general terms: Quantitative high-throughput screening tests each substance at several concentrations.
In test [3] the target is Retinal dehydrogenase 2 (Homo sapiens) (UniProt O94788). Briefly: qHTS for Inhibitors of the Aldehyde Dehydrogenase Family (ALDH1A2) Confirmation screens (AID 2061314). Note: nearly all actives have a fitted effect of over 65% in size. Note: potency is the fitted concentration of half-maximal effect.
Test [4] has as its target Retinaldehyde dehydrogenase 3 (Homo sapiens) (UniProt P47895). The test can be described thus: qHTS for Inhibitors of the Aldehyde Dehydrogenase Family (ALDH1A3) Primary screen (AID 2061315).
Test [5] deals with Aldehyde dehydrogenase 1A1 (Homo sapiens) (UniProt P00352). The test can be described thus: qHTS for Inhibitors of the Aldehyde Dehydrogenase Family (ALDH1A1) Confirmatory screens (AID 2061316). Note: nearly all actives have a fitted effect of over 65% in size. Note: potency is the fitted concentration of half-maximal effect.

For the compound `Cc1ccc(-c2ccc(=O)n(CC(=O)NCCc3ccncc3)n2)cc1`, in test [1], the Potency entry was “inactive”.

For `Oc1cc(Nc2ccc(N3CCCCC3)cc2)cc2cccnc12`, in test [1], the Potency result is “inactive”.

For `O=C1CCc2cc(S(=O)(=O)Nc3ccccc3-c3ccccc3)ccc2N1`, the Potency result in test [1] is “inactive”.

Regarding `CC(=O)NC(c1cc(Cl)c2ccccc2c1O)C(C)C` (stereo not drawn), the Potency result in test [1] was “inactive”. The Potency was 8.96 µM (active) in test [2] and 20.1 µM (active) in test [3].

In the case of `O=[N+]([O-])c1ccccc1S(=O)(=O)Nc1cccc2cccnc12`, the Potency result in test [1] was “inactive”. For the same compound, the Potency is 12.7 µM (active) in test [2] and 0.712 µM (active) in test [3].

In the case of `CC(=O)c1ccc(N2CCN(S(=O)(=O)c3cc4c(cc3Cl)NC(=O)C4)CC2)cc1`, the Potency result in test [1] is “inactive”. Further, the Potency in test [2] is 3.55 µM (active).

For `COc1ccc(C(=O)NC(c2ccco2)c2cc(Cl)c3cccnc3c2O)cc1` (stereo not drawn), the Potency entry in test [1] was “inactive”.

Consider `C=C1CCC2C(C)(CO[C@@H]3O[C@H](CO)[C@@H](O)[C@H](O)[C@H]3O)C(O)CCC2(C)C1C(=O)CC1=CCOC1=O` (stereo partly drawn), for which the Potency entry in test [1] was “inactive”.

For `CO[C@H]1c2cc(C(C)C)c(O)c(O)c2[C@@]23CCCC(C)(C)C2[C@@H]1OC3=O` (stereo partly drawn), the Potency entry in test [1] was “inactive”. Besides, the Potency in test [2] and in test [3] was 6.97 µM (active) each time.

In the case of `COc1ccc(CNc2ccc(N3CCN(C(C)=O)CC3)cc2)cc1OC`, in test [1], the Potency result is “inactive”. In addition, the Potency in test [2] and in test [3] was 12.7 µM (active) each time.

For `CC(=O)c1ccc(N2CCN(S(=O)(=O)c3ccc4c(c3)C(Cl)(Cl)C(=O)N4)CC2)cc1`, in test [1], the Potency entry is “inactive”. In addition, the Potency in test [2] was 2.82 µM (active) and 1.12 µM (active); in test [3] it was 6.34 µM (active).

Regarding `O=C(NCCc1ccc(O)c(O)c1)c1cc2sccc2n1Cc1ccccc1`, the Potency result in test [1] is “inactive”.

On to `Cc1ccc2nc3sc(C(=O)NCCc4cccnc4)cc3cc2c1`, for which, in test [1], the Potency result is “inactive”. For the same compound, the Potency in test [2] is 12.7 µM (active).

`O=S(=O)(Nc1cccc2cccnc12)c1ccc2ccccc2c1`: in test [1], the Potency result is “inactive”.

Regarding `C=C1C(=O)OC2/C=C(\CO)CC/C=C(\C=O)C(O)C(OC(=O)C(C)CC)C12` (stereo not drawn), the Potency result in test [1] is “inactive”.

With `CCN(CC)C(=O)CC(c1ccc2c(c1)OCO2)c1c(O)cc(OC)cc1OC` (stereo not drawn), the Potency entry in test [1], in test [2], in test [3] and in test [4] was “inactive” in each case.

In the case of `CC(C)(C)OC(=O)N1CCN(c2ccc(NCc3occc3-c3ccc(C#N)cc3)cc2)CC1`, the Potency entry in test [1] is “inactive”. Moreover, the Potency was 20.1 µM (active) in test [2], 12.7 µM (active) in test [3] and 11.3 µM (active) in test [5].

Take `Cc1ccc2nc3sc(C(=O)N4CCOCC4)cc3cc2c1`: the Potency entry in test [1] and in test [4] was “inactive” in each case. The Potency in test [2] was 25.2 µM (active).

Consider `CNS(=O)(=O)c1ccc(Cc2c(-c3cccc(-c4ccccc4)c3)[nH]n(-c3nc(C(=O)O)cs3)c2=O)cc1`, for which the Potency result in test [1] and in test [4] was “inactive” in each case. Further, the Potency in test [2] is 4 µM (active).

Turning to `CC(=O)N1CCN(c2ccc(NCc3cccc(C)c3)cc2)CC1`, in test [1], the Potency result was “inactive”. Besides, the Potency was 20.1 µM (active) in test [2], 12.7 µM (active) in test [3] and 12.7 µM (active) in test [5].

As for `C/C=C/c1ccc2oc(-c3ccc(O)c(OC)c3)c(C)c2c1`, the Potency result in test [1] was “inactive”. In addition, the Potency is 1.01 µM (active) in test [2], 25.1 µM (active) in test [3] and 17.9 µM (active) in test [5].

For the compound `O=C1Nc2ccc(C(=O)c3ccco3)cc2/C1=C/c1cc(Cl)c(O)c(Cl)c1`, the Potency result in test [1] and in test [4] was “inactive” throughout. The Potency in test [2] is 14.1 µM (active); in test [3], 12.6 µM (active).

Regarding `NNc1ccc(NC(=O)c2cccs2)cn1`, the Potency entry in test [1] and in test [4] was “inactive” in each case. The Potency in test [2] was 11.3 µM (active).

On to `Cc1ccc(NS(=O)(=O)c2cc3c(cc2N2CCC2)NC(=O)CC3)cc1C`, for which the Potency result in test [1], in test [2] and in test [4] was “inactive” throughout. Besides, the Potency in test [3] was 22.5 µM (active); in test [5], 11.3 µM (active).

For the compound `Cc1ccc(S(=O)(=O)Nc2cccc3ccc[n+](C)c23)cc1`, the Potency result in test [1] and in test [4] was “inactive” each time. Moreover, the Potency in test [2] is 10.1 µM (active); in test [3], 25.2 µM (active).

As to `Cc1ccc(CNc2cccc(N3CCCCC3)c2)cc1`, the Potency result in test [1] and in test [4] was “inactive” throughout. Further, the Potency in test [2] is 22.5 µM (active).

For `Cc1ccc(CNc2ccc(N3CCNCC3)cc2)cc1`, the Potency result in test [1] was “inactive”. For the same compound, the Potency in test [2] was 14.2 µM (active); in test [3] it was 10.1 µM (active); in test [5], 11.3 µM (active).

With `CC1(C)N=C(Nc2nc3ccccc3o2)NC2=C1C(=O)CCC2`, the Potency entry in test [1], in test [2] and in test [4] was “inactive” in each case.

For the compound `Oc1cc(NCc2ccc(F)cc2)cc2cccnc12`, the Potency result in test [1] and in test [3] was “inactive” each time. In addition, the results for the Potency in test [2] and in test [5] were 1.59 µM (active) and 7.12 µM (active), respectively.

As for `CN(C)c1cccc(-c2cnc(N3CCC(C(N)=O)CC3)nc2)c1`, the Potency entry in test [1] is “inactive”. In addition, the results for the Potency in test [2], in test [3] and in test [5] were 22.5 µM (active), 12.7 µM (active) and 11.3 µM (active), respectively.

For the compound `Cc1ccc(NC(=O)CN2C(=O)N/C(=C\c3ccco3)C2=O)cc1`, the Potency entry in test [1] and in test [4] was “inactive” each time. Further, in test [2], the Potency is 4.49 µM (active).

Turning to `CN(C)c1cnc2c(O)ccc(C(=O)O)c2c1`, the Potency result in test [1] and in test [4] was “inactive” throughout. For the same compound, the results for the Potency in test [2] and in test [3] were 8.96 µM (active) and 5.04 µM (active), respectively.

As for `O=[S+]([O-])(Nc1nccs1)c1ccc(NCc2cc(F)cc(Cl)c2O)cc1`, the Potency result in test [1], in test [2], in test [3] and in test [4] was “inactive” in each case.

As to `O=C(C(NS(=O)(=O)c1ccc2[nH]c(=O)ccc2c1)c1cccc(C(F)(F)F)c1)N(Cc1ccco1)Cc1cccs1` (stereo not drawn), the Potency result in test [1], in test [4] and in test [5] was “inactive” in each case. Further, the Potency in test [2] was 25.2 µM (active); in test [3], 12.7 µM (active).

For `N#CN1CCC(NS(=O)(=O)c2ccc(C(F)(F)F)cc2)CC1`, the Potency entry in test [1], in test [2], in test [4] and in test [5] was “inactive” throughout. In test [3], the Potency was 12.7 µM (active).

As to `CC(=O)N1CCN(c2ccc(NCc3ccccc3)cc2)CC1`, the Potency result in test [1] is “inactive”. The Potency was 12.7 µM (active) in test [2], 11.3 µM (active) in test [3] and 10.1 µM (active) in test [5].
